Results published in PubChem BioAssay (NCATS).
Records with an inconclusive call do not appear. Calls of active or inactive are those of the source. Calls follow the shape of the dose curve; as a rule, active = well fitted cell-killing curve with a large enough effect; inconclusive = small, poorly fitted or top-dose-only effect, or effect the other way; inactive = no such curve, though single readings can be large or run the other way.

Assay: Quantitative High-Throughput drug screen in 47 multiple myeloma cell lines against the NCATS MIPE library collection: L363_DSMZ cell viability assay (AID 1918984); also: nearly all actives have a fitted effect of over 40% in size
Settings: L363 myeloma viability, CellTiter-Glo ATP luminescence, 48 h; series mostly up to 45.8 µM
How it was run: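 ATP-based CellTiter-Glo luminescence after 48 h drug exposure (37 °C, 5% CO2) of 500 myeloma cells per well. DMSO-only wells set 100% viability, media-only wells 0%; MIPE 4.0 library added by pin tool.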
Potency is read from the fitted curve at half-maximal effect.

Row | Structure (SMILES) | Potency
1 | COc1ccc(C=Cc2cc(OC)c(OC)c(OC)c2)cc1NC(=O)[C@H](N)CO | 9.3 nM (active)
2 | CCN(CC)Cc1ccc2cc(COC(=O)Nc3ccc(C(=O)NO)cc3)ccc2c1 | 372 nM (active)
3 | CC(=O)OCC(=O)[C@@]1(O)CC[C@H]2[C@@H]3CCC4=CC(=O)CC[C@]4(C)[C@@H]3C(=O)C[C@@]21C | inactive
4 | COc1ccc2c(c1OC)C(=O)OC2[C@H]1c2c(cc3c(c2OC)OCO3)CCN1C (stereo not given in full) | 74.3 nM (active)
5 | COc1cccc2c1C(=O)c1c(O)c3c(c(O)c1C2=O)C[C@@](O)(C(C)=O)C[C@H]3O[C@H]1C[C@H](N)[C@H](O)[C@H](C)O1 | 118 nM (active)
6 | CCOC(=O)N1CCN([N+]([O-])=NOc2ccc([N+](=O)[O-])cc2C#N)CC1 | 590 nM (active)
7 | C[C@H]1O[C@H](O[C@H]2[C@H](O)[C@@H](O)[C@@H](O[C@H]3[C@H](O)[C@@H](O)C(O)O[C@H]3CO)O[C@H]2CO)[C@H](O)[C@@H](O)[C@H]1N[C@H]1C=C(CO)[C@@H](O)[C@H](O)[C@@H]1O (stereo not given in full) | 20900 nM (active)
8 | CC[C@H]1OC(=O)[C@H](C)[C@@H](O[C@H]2C[C@@](C)(OC)[C@@H](O)[C@H](C)O2)[C@H](C)[C@@H](O[C@@H]2O[C@H](C)C[C@H](N(C)C)[C@@H]2O)[C@](C)(OC)C[C@@H](C)C(=O)[C@H](C)[C@@H](O)[C@]1(C)O | inactive
9 | OC[C@H]1OC(O)C[C@@H](O)[C@H]1O (stereo not given in full) | inactive
10 | CN[C@H]1[C@@H](O)[C@@H]2O[C@@H]3O[C@H](C)CC(=O)[C@]3(O)O[C@@H]2[C@@H](NC)[C@H]1O | 743 nM (active)
